Test results reported in PubChem BioAssay AID1671190 (National Center for Advancing Translational Sciences (NCATS), 2021).
Values joined by “and” are separate entries in the source; they are usually repeats but may differ in a detail not shown here. Equal values may be shown once. Hit rate of the full screen: of about 580,000 compounds, about 6,100 (1.1%) were called active. Roughly 15% stayed inconclusive and do not appear here. The full list was thinned out, with actives kept by preference. Unmarked numbers belong to inactive results. Calls come from the whole dose curve; as a rule, active = well fitted inhibition curve with a large enough effect; inconclusive = small, poorly fitted or top-dose-only effect, or another doubt; inactive = no such curve, though single readings can be large or run the other way.
% is set by controls: 0 for no effect and ±100 for the full control effect; potency is the fitted concentration of half-maximal effect.

Each compound was assayed against Polyunsaturated fatty acid lipoxygenase ALOX12 (Homo sapiens) (UniProt P18054) (assay: Primary qHTS assay for inhibitors of human arachidonate 12S-lipoxygenase (ALOX12): Round 2). Conditions: purified 12hLO, xylenol orange hydroperoxide absorbance; series mostly up to 108 µM; activity change, negative = inhibition: at the top concentration.
Polyunsaturated fatty acid lipoxygenase ALOX12 (Homo sapiens), sequence (P18054 whole entry, looked up): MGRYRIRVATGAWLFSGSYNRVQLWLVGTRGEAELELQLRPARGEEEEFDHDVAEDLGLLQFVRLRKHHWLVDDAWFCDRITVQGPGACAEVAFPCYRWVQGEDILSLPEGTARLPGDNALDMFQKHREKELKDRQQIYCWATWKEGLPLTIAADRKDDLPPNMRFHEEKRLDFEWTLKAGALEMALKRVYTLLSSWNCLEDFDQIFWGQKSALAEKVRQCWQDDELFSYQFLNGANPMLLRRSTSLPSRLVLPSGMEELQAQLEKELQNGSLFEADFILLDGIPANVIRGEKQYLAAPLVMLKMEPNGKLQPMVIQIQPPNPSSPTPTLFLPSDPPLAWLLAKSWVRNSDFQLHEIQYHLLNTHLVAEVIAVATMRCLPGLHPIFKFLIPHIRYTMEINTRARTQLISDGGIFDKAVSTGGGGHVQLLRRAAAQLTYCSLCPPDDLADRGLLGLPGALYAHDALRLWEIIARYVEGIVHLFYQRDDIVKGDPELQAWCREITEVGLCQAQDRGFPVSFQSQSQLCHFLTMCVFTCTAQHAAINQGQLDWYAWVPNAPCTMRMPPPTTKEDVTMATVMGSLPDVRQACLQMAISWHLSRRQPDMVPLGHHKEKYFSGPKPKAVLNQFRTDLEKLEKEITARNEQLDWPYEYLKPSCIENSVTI
How it was run: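 Purified human 12hLO at 150 nM in 25 mM Hepes, 0.01% Triton X-100, pH 7.0, preincubated 15 min at room temperature with compound. Reaction started with 40 uM arachidonic acid, 30 min at room temperature. Hydroperoxide measured by Fe-xylenol orange, 573/405 nm absorbance ratio.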
For `COc1cccc(C2/C(=C(/O)c3ccc(F)cc3)C(=O)C(=O)N2CCN(C)C)c1` (stereo not given), the “activity change, negative = inhibition” value was 22.4%.
`CCN(CC(=O)Nc1cc(Cl)ccc1C)C(=O)CSCc1ccccc1` was tested, and the “activity change, negative = inhibition” value was 5.18%.
In the case of `CSCC[C@@H](NC(=O)C(c1ccccc1)c1ccccc1)C(=O)O`, the “activity change, negative = inhibition” value was -10.3%.
For `CN(C)c1ncnc2sc3c(c12)CCN(Cc1ccccc1)C3`, the “activity change, negative = inhibition” value was 48%.
`COc1cccc(C2CC(=O)Nc3nc(N)sc32)c1OCc1ccccc1` (stereo not given) was tested, and the Potency was 7.94 µM (active).
For `COCCNC(=O)COc1cc(O)c2c(=O)cc(-c3ccccc3)oc2c1`, the “activity change, negative = inhibition” value was -16.7%.
For `COc1ccc(NC(=O)[C@@H]2C[C@@H](c3cccc(C(F)(F)F)c3)N(Cc3cnn(C)c3)C2)cn1`, the “activity change, negative = inhibition” value was 0.79%.
With `COCCN1C(=O)c2n[nH]c(-c3ccco3)c2C1c1ccc(O)cc1` (stereo not given) the “activity change, negative = inhibition” value was -7.24%.
With `C=CCNc1nc(C)nc(OC)n1` the “activity change, negative = inhibition” value was -0.148%.
For `O=C(Nc1ccc(Cl)nc1)c1ccc2cc[nH]c2n1`, the activity change, negative = inhibition was 5.64% [at 12.5 µM] and 1.76% [at 12.5 µM].
`Cc1ccccc1CN1CCCn2nc(C)c(-c3cccnc3N3CCOCC3)c21` was tested, and the Potency was 28.2 µM (active).
With `N#Cc1cccnc1-c1cccc(C(=O)O)c1` the Potency was 56.2 µM (active).
In the case of `Cc1cccnc1C(NC(=O)C1CCN(Cc2ccc(Cl)c(Cl)c2)CC1)c1ccc(Cl)cc1` (stereo not given), the “activity change, negative = inhibition” value was -10.3%.
With `CN(C)S(=O)(=O)c1cccc(-c2nn(-c3ccccc3)cc2/C=C2\SC(=S)N(CC(=O)O)C2=O)c1` the Potency was 39.8 µM (active).
In the case of `COC(=O)CNC(=O)c1cccc(C(F)(F)F)c1`, the “activity change, negative = inhibition” value was 5.28%.
`O=C(CCC1NC(=O)c2ccccc2NC1=O)NC1CCCCCC1` (stereo not given) was tested, and the “activity change, negative = inhibition” value was -0.849%.
For `Cc1ccc(-n2nnnc2SCc2ncc(-c3ccccc3)o2)cc1`, the “activity change, negative = inhibition” value was 40.5%.
`Cc1ccc(C)c(/C=C/c2nc3ccccc3s2)c1` was tested, and the “activity change, negative = inhibition” value was -17%.
In the case of `O=C(NCC1CCOCC1)C1COc2ccccc2O1` (stereo not given), the “activity change, negative = inhibition” value was 38%.
In the case of `Cc1cc(OC(C)C(=O)Nc2sc3c(c2C(N)=O)CCCC3)ccc1Cl` (stereo not given), the “activity change, negative = inhibition” value was -6.03%.
With `COc1ccc2c(C)c(CCC(=O)N3CCN(C)CC3)c(=O)oc2c1` the “activity change, negative = inhibition” value was -5.95%.
With `O=C(CNCc1cccs1)Nc1cc(S(=O)(=O)N2CCCC2)ccc1Cl` the “activity change, negative = inhibition” value was 2.03%.
With `CC(C)N1C(=O)C2(CCCC2)C1C(=O)Nc1ccc2c(c1)N(C)CCC2` (stereo not given) the “activity change, negative = inhibition” value was 71.1%.
With `Cn1c(C(=O)NCCNC(=O)c2cccc(F)c2)cc2ccccc21` the “activity change, negative = inhibition” value was 16.2%.
For `Cc1cc(=O)oc2c(C)c(OC(C)C(=O)NCc3ccc(S(N)(=O)=O)cc3)ccc12` (stereo not given), the “activity change, negative = inhibition” value was -43.1%.
`Cc1[nH]n(C)c(=O)c1C(=O)c1c(-c2c(Cl)cccc2Cl)noc1C` was tested, and the “activity change, negative = inhibition” value was -37.5%.
In the case of `CCN(Cc1nc(-c2ccc(OC)c(OC)c2)no1)C(=O)Nc1cccc2ccccc12`, the “activity change, negative = inhibition” value was 6.76%.
In the case of `C/C(=N/NC(=S)NCc1ccccc1)c1cccc(C(F)(F)F)c1`, the Potency was 12.6 µM (active).
`C[N+](C)(C)CC#CCCCC#CC[N+](C)(C)C` was tested, and the Potency was 11.2 µM (active).
In the case of `COc1ccc(-n2nnc(C(=O)NCc3ccccc3)c2N)cc1OC`, the “activity change, negative = inhibition” value was -20.9%.
`Cc1cccc(C(=O)Nc2cccc(-c3nn4c(C)nnc4s3)c2)c1` was tested, and the “activity change, negative = inhibition” value was 13.3%.
With `CC/C(=N/N=C(/CC)c1ccccc1)c1ccccc1` the “activity change, negative = inhibition” value was -0.0612%.
`CN(Cc1ccccc1N1CCCC1)C(=O)c1ccc(S(=O)(=O)N2CCOCC2)cc1` was tested, and the “activity change, negative = inhibition” value was 7.09%.
For `O=C(NC1CC1)c1ccccc1OCC1CCCN(Cc2ccncc2F)C1` (stereo not given), the “activity change, negative = inhibition” value was 57.2%.
With `CC(C)CCNC(=O)COC(=O)c1cc(-c2ccco2)nc2ccccc12` the Potency was 6.31 µM (active).
`C=CCOc1ccc(NC(=O)c2ccncc2)cc1` was tested, and the “activity change, negative = inhibition” value was -6.7%.
`O=C(NC(c1ccccc1)c1cc2ccccc2o1)C1CCCC1` (stereo not given) was tested, and the “activity change, negative = inhibition” value was -10.2%.
In the case of `O=C(OCc1ccc(F)cc1)c1cnc2ccccc2n1`, the Potency was 1.26 µM (active).
With `COC(=O)c1ccc(OC)cc1OCc1ccccc1C#N` the “activity change, negative = inhibition” value was 8.13%.
For `CC(=O)C1=C(O)C(=O)N(c2cccnc2)C1c1ccc([N+](=O)[O-])cc1` (stereo not given), the “activity change, negative = inhibition” value was -19.4%.
For `CC(C)CCNc1nc(-c2ccc(S(=O)(=O)N3CCOCC3)cc2)cs1`, the “activity change, negative = inhibition” value was -5.58%.
With `COc1cccc(-c2cc(C(=O)NCCC(C)C)c3ccccc3n2)c1` the “activity change, negative = inhibition” value was 14.8%.
`S=C(NCCCc1cnc[nH]1)NCCCN(Cc1ccc(Cl)c(Cl)c1)c1ccc(Br)cn1` was tested, and the Potency was 22.4 µM (active).
For `CCOc1ccc2[nH]c(=S)sc2c1`, the Potency was 35.5 µM (active).
In the case of `S=c1[nH]nc(CSCc2ccc(Cl)cc2Cl)n1-c1ccccc1`, the Potency was 28.2 µM (active).
`CCCc1nc(C#N)c(N2CCN(c3ccccc3)CC2)o1` was tested, and the “activity change, negative = inhibition” value was -22.7%.
With `O=C(c1ccccc1)c1cccn1CC(=O)N1CCN(c2ccc(F)cc2)CC1` the “activity change, negative = inhibition” value was 439%.
With `CCNC(=S)NC1CC(C)(C)NC(C)(C)C1` the “activity change, negative = inhibition” value was -3.31%.
`C=CCNC(=O)N1CC[C@H]2CC(=O)N(c3ccccc3)CC[C@H]2C1` showed an activity change, negative = inhibition of 0.74% [at 176 µM].
For `O=C(NCCCN1CCN(Cc2ccccc2)CC1)c1ccccc1C(F)(F)F`, the “activity change, negative = inhibition” value was 16.1%.
